Screening results as filed in PubChem.
Hits are enriched below; roughly 3.2% of the tested compounds scored in any of these assays.
Ecoli rRNA inh – inhibits bacterial ribosomal RNA function over humanized ribosomes; E. coli WT GFP vs humanized-ribosome RFP mutants, fluorescence, 24 h; hits give low values; DMSO median 0, no signal -100; GFP signal change (wild-type ribosome), % (test concentration not listed); 350,000 compounds, 1.6% hits; AID 720706;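 active means significant combined selectivity score with lowered wild-type GFP, culture density cut under 30%, mutant RFP and density less affected; inactive means any of these conditions unmet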
PGC1a acetyl inh – PGC1a acetylation modulation, inhibitor mode | U2OS PGC1a acetylation, AlphaScreen anti-acetyl-lysine; with virally co-expressed GCN5 acetyltransferase | inhibition, % at 15.6 µM | 350,000 compounds, 0.17% hits | AID 651687;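 active means every replicate shows inhibition of at least 40%; inconclusive means mean inhibition at least 40% but some replicate below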;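 further: 0% = neutral control wells and 100% = positive control wells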
ERAP1 inh – ERAP1 (human) enzyme inhibition; AID 652197; recombinant ERAP1, Leu-AMC fluorescence, 60 min; 340,000 compounds, 0.15% hits; inhibition, % at 10.7 µM;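 active means mean replicate inhibition of at least 30%, or all replicates individually reaching that 30% level; inactive means mean below 30% and not every replicate reaching it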;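 further: 0% = neutral control wells and 100% = L-leucinethiol positive control wells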
GSIS activator – primary screen for activators of insulin secretion dependent on glucose, INS-1E cells, GLuc reporter luminescence | activation, % at 16.6 µM | INS-1E GLuc reporter insulin secretion, 2-3 h | 370,000 compounds, 0.61% hits;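 active means lowest replicate activation of at least 40%, so every replicate reaches that level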;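 further: 0% = median of neutral control wells and 100% = median of IBMX positive control wells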
CaV13 FRET inh – Primary screen for inhibitors of IQ motif and Ca2+-dependent inactivation inhibitor domain binding in CACNA1D, Förster resonance energy transfer in living cells, …. HEK cells, CFP/YFP FRET ICDI-IQ, plate reader, 10 min; percent FRET-ratio fall versus neutral wells. AID 743397. 340,000 compounds, 0.098% hits. inhibition, % at 12.3 µM;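 active means mean replicate inhibition of at least 30% and at least 1% of replicates passing that level; inconclusive means only one of the two criteria is met; inactive means neither criterion is met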;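 further: 0% = median of the neutral control wells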
DENV2 CPE rescue – DENV2-induced cell death inhibition; CPE inhibition, % at 9.99 µM; AID 651640; 350,000 compounds, 1.7% hits; DENV2-infected cells, cytopathic effect rescue, plate reader; in the data active means CPE inhibition above about 20%, passing the limit was not always enough; inconclusive means no clear call, values can overlap the other calls; tested in BHK-21 cells;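 further: 0% = median of neutral control wells and 100% = median of positive control wells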
Numbers without * were called inactive; ? = inconclusive; · = no result shown.

SMILES	Ecoli rRNA inh	PGC1a acetyl inh	ERAP1 inh	GSIS activator	CaV13 FRET inh	DENV2 CPE rescue
COc1ccc(C2=Nc3ccccc3NC(=O)C2N(Cc2ccccc2)C(=O)C2=NNC(=O)CC2)cc1 (stereo unspecified)	-23*	-1	2	-17	-5	-7
COc1ccc(C#Cc2ccc3c(c2)O[C@H](CN(C)C(=O)c2ccccn2)[C@@H](C)CN([C@@H](C)CO)S3(=O)=O)cc1	-4	-3	-1	-11	·	15
COc1ccc(S(=O)(=O)Nc2ccc3c(c2)C(=O)N([C@H](C)CO)C[C@H](C)[C@H](CN(C)Cc2ccc4c(c2)OCO4)OCCCC[C@H](C)O3)cc1	6	-16	-4	-20	·	59*
O=C(O)c1[nH]c2ccccc2c1C(c1ccccc1)c1c(C(=O)O)[nH]c2ccccc12	-2	-5	24	14	0	-6
CCOc1ccc(Oc2nc(NCC(C)C)nc(OC)n2)nn1	11	6	2	·	-6	36*
C[C@@H]1CCCCO[C@H](CN(C)Cc2ccc3c(c2)OCO3)[C@@H](C)CN([C@@H](C)CO)C(=O)c2cc(NC(=O)Nc3ccc(C(F)(F)F)cc3)ccc2O1	·	53*	0	·	·	-32
COc1cccc(NC(=O)C2CCC(CNS(=O)(=O)c3cccs3)CC2)c1 (stereo unspecified)	-21*	0	2	6	1	0
CCc1cccc(NC(=O)CCC(=O)N2CCSc3ccccc32)c1	-24*	-13	1	-17	-3	3
O=C(CCC(=O)Nc1ccc(F)cc1)N/N=C/c1ccccc1O	14	·	8	-2	18	3
CN(C)C(CNC(=O)c1cccs1)c1ccco1 (stereo unspecified)	9	1	-5	11	-3	35*
O=C(Nc1cccc(Cl)c1)N1N=CCC1c1ccccc1 (stereo unspecified)	-27*	-11	1	·	-17	-7
COc1ccccc1CNC(=O)CCS(=O)(=O)Cc1ccc(C)cc1	7	-7	4	88*	-2	-1
O=C([C@H]1[C@H](CO)[C@H]2Cn3c(cccc3=O)[C@H]2N1C(=O)C1CCCC1)N1CCOCC1	3	2	0	9	·	-2
CCCCNC(=S)NCC(c1ccccc1)c1c[nH]c2ccccc12 (stereo unspecified)	-49*	-6	-1	-33	-19	4
CCN(C[C@H]1N[C@H](CO)[C@H]1c1ccc(C2=CCCC2)cc1)C(=O)c1cccnc1	0	-8	5	4	·	-6
CO[C@@H]1CN(C)C(=O)c2ccc(NS(=O)(=O)c3cccc(C)c3)cc2OC[C@H](C)NC[C@H]1C	2	·	·	9	·	·
CCS(=O)(=O)N1CCCCN2[C@@H](CO)[C@H](c3ccc(C#CC(C)(C)O)cc3)[C@@H]2C1	3	6	2	9	·	5
Nc1c(C(=O)Nc2ccccc2)sc2ncc([N+](=O)[O-])cc12	23	-84	0	-5	0	-2
COc1ccc(S(=O)(=O)Nc2cccc3c2O[C@@H](CN(C)C(=O)Nc2ccc4c(c2)OCO4)[C@H](C)CN([C@@H](C)CO)C3=O)cc1	-3	-16	-4	11	·	-2
Cc1ccc(NC(=O)c2ccc(Cl)c(NC(=O)c3cccs3)c2)cc1	-37*	-7	5	-19	-8	-3
C[C@@H]1CC=C[C@@H]2[C@H]1C(=O)N(Cc1ccccc1)[C@H]2c1cccc(Br)c1	-4	-2	0	0	-6	15
Cc1ccc2cc(C#N)c(SCC(=O)NNC(=O)Cc3ccccc3)nc2c1	·	18	·	127*	-5	·
CCc1nnc(NC(=O)CSc2nnc(-c3ccc(NS(=O)(=O)c4ccccc4)cc3)o2)s1	-16	-7	-5	4	-5	26*
